# Assay results published in the supplement of paper PMC11732987, “Enantioselective OTUD7B fragment discovery through chemoproteomics screening and high-throughput optimisation” (Communications Chemistry, 2025).
# A number with no mark means an inactive call.
# Experiments:
# Experiment in all cases: log2 ratio of Biotin-Ahx-Ub-VS probe labelling (fragment/DMSO); higher = less target engagement (more negative = stronger competition), active = hit call of the paper (q ≤ 0.05, log2 ratio ≤ -1)
# Settings in all cases: compound concentration: 200 uM; treatment time: 3 h
# [1] = target: T1, ALG13 (UniProt Q9NP73)
# T1 sequence (whole entry): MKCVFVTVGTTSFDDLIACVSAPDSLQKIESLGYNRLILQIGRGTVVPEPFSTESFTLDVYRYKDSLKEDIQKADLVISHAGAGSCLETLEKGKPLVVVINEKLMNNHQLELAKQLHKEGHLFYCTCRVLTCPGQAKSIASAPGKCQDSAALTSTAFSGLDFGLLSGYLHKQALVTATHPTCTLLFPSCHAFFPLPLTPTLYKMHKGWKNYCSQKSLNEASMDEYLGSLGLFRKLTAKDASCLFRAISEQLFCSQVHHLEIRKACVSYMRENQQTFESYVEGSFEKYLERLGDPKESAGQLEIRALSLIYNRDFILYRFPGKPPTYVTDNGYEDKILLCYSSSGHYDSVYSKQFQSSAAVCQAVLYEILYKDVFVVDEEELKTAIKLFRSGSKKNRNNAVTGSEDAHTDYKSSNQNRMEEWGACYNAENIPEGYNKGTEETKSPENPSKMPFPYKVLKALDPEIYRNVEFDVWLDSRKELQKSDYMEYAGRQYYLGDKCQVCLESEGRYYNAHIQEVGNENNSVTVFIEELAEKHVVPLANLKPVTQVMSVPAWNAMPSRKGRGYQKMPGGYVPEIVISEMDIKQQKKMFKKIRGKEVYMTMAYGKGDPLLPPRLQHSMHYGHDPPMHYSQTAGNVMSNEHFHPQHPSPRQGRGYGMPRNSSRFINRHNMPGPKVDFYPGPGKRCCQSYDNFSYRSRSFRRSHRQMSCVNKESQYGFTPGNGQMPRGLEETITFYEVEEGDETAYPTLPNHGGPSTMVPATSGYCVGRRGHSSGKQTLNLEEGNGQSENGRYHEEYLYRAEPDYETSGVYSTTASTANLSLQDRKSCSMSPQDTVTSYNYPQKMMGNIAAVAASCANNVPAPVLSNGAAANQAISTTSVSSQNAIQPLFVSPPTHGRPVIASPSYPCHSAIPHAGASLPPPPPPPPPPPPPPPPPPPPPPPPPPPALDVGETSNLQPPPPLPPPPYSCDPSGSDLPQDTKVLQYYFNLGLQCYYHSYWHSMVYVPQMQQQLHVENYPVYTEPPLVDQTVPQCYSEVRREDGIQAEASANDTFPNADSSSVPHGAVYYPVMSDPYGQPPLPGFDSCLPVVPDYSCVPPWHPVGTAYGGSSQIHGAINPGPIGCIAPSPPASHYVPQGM
# Summary of the method: (§1)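 HEK293T lysate in Tris/CHAPS/IGEPAL buffer with protease inhibitors (495 µg per sample) was given fragment at 200 µM or vehicle for 3 h, in triplicate. It then received Biotin-Ahx-Ub-VS at 0.5 µM final for 1 h. Labelled DUBs were NeutrAvidin-enriched, digested with LysC and trypsin, and run by diaPASEF LC-MS/MS. Values are average log2 fragment/vehicle ratios by unpaired t-test on global-median-normalised Spectronaut quantities of proteins with ≥2 unique peptides.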
# [2] = target: ATXN3 (UniProt P54252)
# Summary of the method: as §1
# [3] = target: T2, BAP1 (UniProt Q92560)
# T2 sequence (whole entry): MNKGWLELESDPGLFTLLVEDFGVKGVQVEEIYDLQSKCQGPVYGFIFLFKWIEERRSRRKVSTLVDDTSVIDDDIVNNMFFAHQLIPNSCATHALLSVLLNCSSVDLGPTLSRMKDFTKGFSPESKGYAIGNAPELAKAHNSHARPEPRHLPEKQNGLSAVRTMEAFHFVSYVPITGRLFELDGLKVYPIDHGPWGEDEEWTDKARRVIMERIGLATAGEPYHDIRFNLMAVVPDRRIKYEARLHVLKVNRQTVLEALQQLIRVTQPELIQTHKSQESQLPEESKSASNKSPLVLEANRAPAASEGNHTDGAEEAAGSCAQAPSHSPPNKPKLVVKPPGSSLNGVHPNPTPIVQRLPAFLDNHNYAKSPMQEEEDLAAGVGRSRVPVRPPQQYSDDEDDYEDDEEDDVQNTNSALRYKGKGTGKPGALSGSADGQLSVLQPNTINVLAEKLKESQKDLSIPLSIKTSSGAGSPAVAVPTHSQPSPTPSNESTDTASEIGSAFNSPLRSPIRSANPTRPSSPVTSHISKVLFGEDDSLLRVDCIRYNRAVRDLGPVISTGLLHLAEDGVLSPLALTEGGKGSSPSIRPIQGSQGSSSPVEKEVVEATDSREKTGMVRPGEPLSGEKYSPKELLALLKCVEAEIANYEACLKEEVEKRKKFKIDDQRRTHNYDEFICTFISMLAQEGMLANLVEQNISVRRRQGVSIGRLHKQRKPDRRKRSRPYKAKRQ
# Summary of the method: as §1
# [4] = target: EIF3F (UniProt O00303)
# Summary of the method: as §1
# [5] = target: EIF3H (UniProt O15372)
# Summary of the method: as §1
# [6] = target: T3, FAM105A (UniProt Q9NUU6)
# T3 sequence (whole entry): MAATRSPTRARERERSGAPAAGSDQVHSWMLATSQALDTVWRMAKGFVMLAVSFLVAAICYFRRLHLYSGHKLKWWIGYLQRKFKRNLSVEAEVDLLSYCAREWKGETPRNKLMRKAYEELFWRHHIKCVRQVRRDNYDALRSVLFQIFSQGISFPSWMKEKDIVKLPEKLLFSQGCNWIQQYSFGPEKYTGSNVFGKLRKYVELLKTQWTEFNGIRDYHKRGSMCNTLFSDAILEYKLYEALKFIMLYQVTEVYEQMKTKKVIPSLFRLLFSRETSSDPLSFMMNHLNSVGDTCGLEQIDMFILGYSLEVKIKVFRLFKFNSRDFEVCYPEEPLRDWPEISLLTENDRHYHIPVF
# Summary of the method: as §1
# [7] = target: OTUB1 (UniProt Q96FW1)
# Summary of the method: as §1
# [8] = target: T4, OTUD4 (UniProt Q01804)
# T4 sequence (whole entry): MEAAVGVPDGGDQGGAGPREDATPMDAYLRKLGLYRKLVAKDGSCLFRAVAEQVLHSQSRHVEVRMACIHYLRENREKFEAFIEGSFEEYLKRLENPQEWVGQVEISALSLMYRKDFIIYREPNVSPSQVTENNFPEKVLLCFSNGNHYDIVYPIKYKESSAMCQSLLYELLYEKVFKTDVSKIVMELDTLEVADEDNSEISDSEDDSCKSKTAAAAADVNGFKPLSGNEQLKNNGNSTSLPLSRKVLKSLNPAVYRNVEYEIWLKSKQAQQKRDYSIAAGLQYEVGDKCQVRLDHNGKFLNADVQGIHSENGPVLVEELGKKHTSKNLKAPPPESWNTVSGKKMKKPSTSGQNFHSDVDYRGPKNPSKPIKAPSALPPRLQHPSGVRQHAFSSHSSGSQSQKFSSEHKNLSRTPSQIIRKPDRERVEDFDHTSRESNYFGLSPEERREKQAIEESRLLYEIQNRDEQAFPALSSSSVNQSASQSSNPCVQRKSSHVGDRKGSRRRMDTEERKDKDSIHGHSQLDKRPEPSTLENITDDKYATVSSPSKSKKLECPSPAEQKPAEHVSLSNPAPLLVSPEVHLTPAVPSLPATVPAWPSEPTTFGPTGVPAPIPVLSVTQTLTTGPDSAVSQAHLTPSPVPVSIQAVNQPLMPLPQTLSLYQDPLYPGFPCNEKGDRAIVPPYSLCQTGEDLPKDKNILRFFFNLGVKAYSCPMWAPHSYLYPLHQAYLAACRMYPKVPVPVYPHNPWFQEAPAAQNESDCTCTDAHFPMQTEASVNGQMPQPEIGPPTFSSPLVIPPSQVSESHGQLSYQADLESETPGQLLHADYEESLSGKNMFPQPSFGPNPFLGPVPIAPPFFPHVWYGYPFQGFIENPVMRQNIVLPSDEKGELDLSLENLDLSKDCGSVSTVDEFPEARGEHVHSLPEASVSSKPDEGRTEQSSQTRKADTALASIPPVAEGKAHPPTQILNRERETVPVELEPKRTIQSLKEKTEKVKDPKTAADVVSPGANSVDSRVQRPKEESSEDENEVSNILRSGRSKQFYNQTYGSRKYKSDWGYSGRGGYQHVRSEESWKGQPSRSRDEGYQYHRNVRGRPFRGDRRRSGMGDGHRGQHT
# Summary of the method: as §1
# [9] = target: T5, OTUD5 (UniProt Q96G74)
# T5 sequence (whole entry): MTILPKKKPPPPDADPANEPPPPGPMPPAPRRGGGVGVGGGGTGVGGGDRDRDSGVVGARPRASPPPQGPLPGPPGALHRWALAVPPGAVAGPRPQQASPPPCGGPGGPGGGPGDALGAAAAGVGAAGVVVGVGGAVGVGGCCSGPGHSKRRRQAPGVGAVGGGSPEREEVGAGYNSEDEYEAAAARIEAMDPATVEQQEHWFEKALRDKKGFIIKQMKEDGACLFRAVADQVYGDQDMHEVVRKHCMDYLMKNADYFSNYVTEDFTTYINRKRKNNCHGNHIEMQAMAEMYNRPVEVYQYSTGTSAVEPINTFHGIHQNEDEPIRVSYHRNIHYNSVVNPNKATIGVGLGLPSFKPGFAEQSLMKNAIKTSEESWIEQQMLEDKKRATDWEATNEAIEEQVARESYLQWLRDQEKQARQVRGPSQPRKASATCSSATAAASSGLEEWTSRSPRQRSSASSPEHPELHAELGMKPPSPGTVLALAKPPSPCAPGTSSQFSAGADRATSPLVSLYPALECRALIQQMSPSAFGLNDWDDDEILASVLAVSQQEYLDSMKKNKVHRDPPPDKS
# Summary of the method: as §1
# EIF3H, sequence (O15372 whole entry): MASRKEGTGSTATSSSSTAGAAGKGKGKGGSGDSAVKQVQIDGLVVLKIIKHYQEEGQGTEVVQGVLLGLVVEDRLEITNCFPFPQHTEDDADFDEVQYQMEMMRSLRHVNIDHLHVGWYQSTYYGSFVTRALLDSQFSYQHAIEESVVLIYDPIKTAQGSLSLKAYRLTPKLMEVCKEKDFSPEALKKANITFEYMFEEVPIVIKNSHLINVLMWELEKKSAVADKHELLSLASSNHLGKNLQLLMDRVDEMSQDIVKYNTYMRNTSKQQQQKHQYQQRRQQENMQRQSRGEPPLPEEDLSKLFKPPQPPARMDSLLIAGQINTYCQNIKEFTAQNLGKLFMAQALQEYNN
# OTUB1, sequence (Q96FW1 whole entry): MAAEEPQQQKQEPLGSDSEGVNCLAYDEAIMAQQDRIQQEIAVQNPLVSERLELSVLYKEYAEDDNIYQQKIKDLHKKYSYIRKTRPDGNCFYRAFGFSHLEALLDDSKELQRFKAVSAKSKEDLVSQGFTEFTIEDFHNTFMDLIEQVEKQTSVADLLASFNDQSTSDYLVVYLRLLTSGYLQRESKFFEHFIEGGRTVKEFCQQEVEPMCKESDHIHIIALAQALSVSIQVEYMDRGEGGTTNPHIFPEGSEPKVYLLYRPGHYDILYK
# EIF3F, sequence (O00303 whole entry): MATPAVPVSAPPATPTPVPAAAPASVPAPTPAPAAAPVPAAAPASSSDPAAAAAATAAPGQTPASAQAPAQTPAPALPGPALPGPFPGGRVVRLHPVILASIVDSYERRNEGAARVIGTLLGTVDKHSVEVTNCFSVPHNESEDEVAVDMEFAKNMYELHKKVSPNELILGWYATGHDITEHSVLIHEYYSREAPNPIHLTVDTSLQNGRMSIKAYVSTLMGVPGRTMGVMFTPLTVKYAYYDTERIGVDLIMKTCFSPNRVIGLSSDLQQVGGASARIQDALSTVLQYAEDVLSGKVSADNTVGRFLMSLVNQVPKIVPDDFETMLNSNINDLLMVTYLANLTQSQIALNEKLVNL
# ATXN3, sequence (P54252 whole entry): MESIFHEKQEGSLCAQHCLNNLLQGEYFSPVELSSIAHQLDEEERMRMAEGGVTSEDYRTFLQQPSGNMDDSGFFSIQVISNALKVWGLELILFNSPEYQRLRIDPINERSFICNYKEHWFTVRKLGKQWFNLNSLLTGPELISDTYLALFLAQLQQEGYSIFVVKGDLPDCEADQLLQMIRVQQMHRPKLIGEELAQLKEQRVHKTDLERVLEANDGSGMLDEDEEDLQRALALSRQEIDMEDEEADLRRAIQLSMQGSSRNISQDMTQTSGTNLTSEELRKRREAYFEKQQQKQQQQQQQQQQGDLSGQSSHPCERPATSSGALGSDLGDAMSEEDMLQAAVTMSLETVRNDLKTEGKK
Compound,log2 ratio of Biotin-Ahx-Ub-VS probe labelling [1],log2 ratio of Biotin-Ahx-Ub-VS probe labelling [2],log2 ratio of Biotin-Ahx-Ub-VS probe labelling [3],log2 ratio of Biotin-Ahx-Ub-VS probe labelling [4],log2 ratio of Biotin-Ahx-Ub-VS probe labelling [5],log2 ratio of Biotin-Ahx-Ub-VS probe labelling [6],log2 ratio of Biotin-Ahx-Ub-VS probe labelling [7],log2 ratio of Biotin-Ahx-Ub-VS probe labelling [8],log2 ratio of Biotin-Ahx-Ub-VS probe labelling [9]
NC(=O)C(Cc1ccccc1)NC(=O)CCl (stereo unspecified),0.0325,-0.279,-2.01 (active),0.127,-0.254,-0.0569,0.128,-0.451,-0.216
CC(NC(=O)CCl)c1cc2n(n1)CCCC2.Cl (stereo unspecified),0.164,0.242,-1.36 (active),-0.359,0.193,-0.0943,0.0152,0.133,-0.0818
O=C(CCl)Nc1nc(-c2cccs2)cs1,0.184,-0.6,-3.09 (active),-0.0224,0.216,-0.186,0.196,-0.708,-0.636
Cc1ccccc1C1(CNC(=O)CCl)CCOCC1,0.22,-0.273,-1.23 (active),0.0678,0.00175,0.0441,-0.0623,-0.322,-0.157
CC(c1ccccc1)N(C)C(=O)CCl (stereo unspecified),-0.0878,-0.667,-0.362,0.107,0.0952,-0.093,0.146,-0.0165,-0.419
O=C(CCl)N1CCN(C(=O)Nc2ccccc2)CC1,0.164,-0.281,-0.529,0.181,0.232,0.233,0.155,0.0219,-0.224
O=C(CCl)NCc1ccc2c(c1)OCO2,0.0126,0.173,-3.05 (active),-0.126,-0.0114,-0.111,-0.278,-0.266,0.0579
N#Cc1ccc(CNC(=O)CCl)cc1,-0.583,-0.171,-3.38 (active),-0.0324,0.142,-0.00692,-0.0861,-0.138,-0.348
O=C(CCl)Nc1ccc(N2CCCC2=O)cc1,0.0794,0.0787,-3.73 (active),-0.125,0.315,0.0919,-0.351,0.0281,-0.504
Cc1cccc(NC(=O)CCl)c1C,0.138,-0.243,-3.21 (active),-0.272,0.00998,0.19,0.0184,-0.0599,-0.394
CCN1C(=O)C2CN(C(=O)CCl)CCN2C1=O (stereo unspecified),0.104,-0.84,-0.369,-0.18,0.0778,-0.218,-0.315,-0.523,-0.206
Cc1ccn2cc(CNC(=O)CCl)nc2c1.Cl,0.193,-0.103,-1.14 (active),-0.185,0.253,0.254,0.0771,-0.505,-0.214
Cl.O=C(CCl)N1CCN(Cc2ccccc2)CC1,0.239,-0.805,-0.734,-0.615,0.134,-0.0745,-0.185,-0.316,-0.551
CN(CCc1ncc(Br)cn1)C(=O)CCl.Cl,-0.0179,-0.617,-0.611,-0.295,0.145,0.245,0.000215,-0.616,-0.588
